Measured values published in PubChem BioAssay (NCI).
The panel holds about 79,000 compounds, 15% with a hit somewhere; the sample as a whole holds those more often. A number with no mark means an inactive call. Active and inactive are the calls of the source. Cut-off read from the data, not from the text of the source: active = growth inhibition above about 70%; inactive = the rest.

Key:
[1] = NCI Yeast Anticancer Drug Screen. Data for the rad50 strain (AID 155);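 note: 0% = growth of vehicle-only cultures of the same strain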; conditions: S. cerevisiae rad50 strain growth inhibition, active compounds read high
Summary of the method: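 Inhibition values express reduced yeast growth in compound-treated cultures relative to vehicle-treated controls.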

[2] = NCI Yeast Anticancer Drug Screen. Data for the mec2-1 strain (AID 157); conditions: S. cerevisiae mec2-1 strain, active compounds read high
Summary of the method: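 Yeast mec2-1 mutant treated with compound. Readout: growth inhibition vs vehicle controls.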

[3] = NCI Yeast Anticancer Drug Screen. Data for the sgs1 mgt1 strain (AID 161);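 note: 0% = growth of cultures given vehicle only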; conditions: S. cerevisiae sgs1 mgt1 strain, active compounds read high
Summary of the method: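 Read-out: growth inhibition vs vehicle controls. Cells: mutant yeast strain deficient in DNA damage repair.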

[4] = NCI Yeast Anticancer Drug Screen. Data for the cln2 rad14 strain (AID 165);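 note: 0% = growth equal to vehicle treated cultures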; conditions: S. cerevisiae cln2 rad14 strain, active compounds read high
Summary of the method: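 cln2 rad14 yeast strain; compound exposure; growth inhibition read vs vehicle controls.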

[5] = NCI Yeast Anticancer Drug Screen. Data for the bub3 strain (AID 167); conditions: S. cerevisiae bub3 mutant strain, active compounds read high
Summary of the method: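 Steps: expose the mutant yeast strain to compound; grow alongside vehicle-treated cultures; measure growth; express inhibition against the vehicle cultures.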

[6] = NCI Yeast Anticancer Drug Screen. Data for the mlh1 rad18 strain (AID 175); conditions: S. cerevisiae mlh1 rad18 strain growth inhibition, active compounds read high
Summary of the method: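 Yeast w/ defined DNA-repair lesions; compound exposure; growth vs vehicle controls → % inhibition.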

[7] = at 5.0 µM (retest, dose inferred, filed as 0.5)
[8] = at 50.0 µM (retest, dose inferred, filed as 5.0)

Row | Structure (SMILES) | growth inhibition [1, 7] | growth inhibition [1, 8] | growth inhibition ([1]; at 50.0 µM) | growth inhibition [2, 7] | growth inhibition [2, 8] | growth inhibition ([2]; at 50.0 µM) | growth inhibition [3, 7] | growth inhibition [3, 8] | growth inhibition ([3]; at 50.0 µM) | growth inhibition [4, 7] | growth inhibition [4, 8] | growth inhibition ([4]; at 50.0 µM) | growth inhibition [5, 7] | growth inhibition [5, 8] | growth inhibition ([5]; at 50.0 µM) | growth inhibition [6, 7] | growth inhibition [6, 8] | growth inhibition ([6]; at 50.0 µM)
1 | COc1cc(C)cc(C(=O)OCc2ccccc2)c1C1=C(Cl)C(=O)C(Cl)=CC1=O | 16% | 16% | 85.5% (active) | 12% | 12% | 83.9% (active) | 5% | 5% | 87.5% (active) | 10% | 10% | 82% (active) | -16% | -16% | 80.5% (active) | 4% | 4% | 74.5% (active)
2 | N#CC1(C#N)C(C#N)(C#N)C12CCC2 | 4% | 87% (active) | 35.2% | 6% | 88% (active) | 49.8% | 6% | 91% (active) | 50.6% | 0% | 65% | -2.45% | 7% | 96% (active) | 70% (active) | 2% | 96% (active) | 83.8% (active)
3 | COc1ccc(N=NN(C)C)cc1 | -13% | 65% | 97% (active) | 13% | 28% | 70.3% (active) | -7% | 35% | 83.7% (active) | -42% | 26% | 76.5% (active) | -12% | 50% | 72% (active) | 17% | 92% (active) | 94.6% (active)
4 | CCCCCCCCN(CCCCCCCC)Cc1ccc(Br)cc1 | 98% (active) | 99% (active) | 99.2% (active) | 96% (active) | 100% (active) | 99.5% (active) | 99% (active) | 99% (active) | 99.5% (active) | 97% (active) | 99% (active) | 99% (active) | 96% (active) | 99% (active) | 99.2% (active) | 97% (active) | 99% (active) | 99.5% (active)
5 | OC1(c2ccccc2)CN(CCl)CC(c2ccccc2)O1 (stereo not given) | -2% | 7% | -10.6% | 0% | 2% | 17.3% | -1% | 7% | 46% | 12% | 15% | 10.4% | 2% | 6% | 71.8% (active) | -2% | 7% | 47.4%
6 | Cc1c(C(C)(C)C)cc(C(C)(C)C)c(O)c1CN(C)Cc1c(C)c(C(C)(C)C)cc(C(C)(C)C)c1O | -3% | 8% | 99.5% (active) | -8% | 3% | 99.3% (active) | 3% | 33% | 99.6% (active) | -6% | -3% | 99.5% (active) | -3% | 13% | 99.4% (active) | 4% | 17% | 99.5% (active)
7 | C#CCn1cnc2c(N)ncnc21 | -1% | -11% | 6.75% | 3% | -8% | 15.8% | 5% | -13% | 28.4% | 3% | -6% | 84.2% (active) | -4% | -16% | -6.65% | 2% | -14% | 7.3%
8 | OC(CN1CCCCC1)c1ccc2c(ccc3ccccc32)c1 (stereo not given) | 21% | 54% | 83% (active) | 6% | 46% | 50% | 35% | 75% (active) | 88.2% (active) | 19% | 50% | 75% (active) | 25% | 69% | 91.8% (active) | 22% | 61% | 87.5% (active)
9 | COc1cc(-c2oc(C=Nc3ccccc3)c([N+](=O)[O-])c2-c2ccc(O)c(OC)c2)ccc1O | 22% | 32% | 34.1% | 19% | 38% | -7.5% | -14% | 74% (active) | 31.4% | 7% | 74% (active) | -18.1% | 5% | 91% (active) | -16.8% | 25% | 61% | 1.65%
10 | CCc1cc2c(c3c1C(=O)CC3)C(C)(C)CCC2 | 1% | 96% (active) | 11% | 2% | 96% (active) | 34.6% | 1% | 97% (active) | 6.4% | 2% | 97% (active) | 13.8% | 12% | 97% (active) | 48.5% | -6% | 97% (active) | 5%
11 | CCCCC(CC)CNc1ncnc2c1cnn2C (stereo not given) | 1% | 92% (active) | 36.7% | -3% | 91% (active) | -1.45% | 1% | 94% (active) | 91.7% (active) | -10% | 89% (active) | 20.9% | 0% | 96% (active) | 48.4% | 14% | 96% (active) | 32.8%
12 | O=C(NCCCCCCNC(=O)n1cc(F)c(=O)[nH]c1=O)NC1C(O)OC(CO)C(O)C1O (stereo not given) | 63% | 89% (active) | 93.9% (active) | 80% (active) | 96% (active) | 97.6% (active) | 83% (active) | 93% (active) | 93.1% (active) | 34% | 84% (active) | 51% | 22% | 90% (active) | 80% (active) | 48% | 90% (active) | 88.2% (active)
13 | CC(=O)OC1CCCCCCCCCCC12OCCO2 (stereo not given) | 23% | 96% (active) | 30% | 5% | 98% (active) | 63% | 20% | 99% (active) | 73.5% (active) | 1% | 96% (active) | 63.6% | 1% | 96% (active) | 83% (active) | 10% | 96% (active) | 92% (active)
14 | CC(Cc1ccccc1)NNC(C)Cc1ccccc1 (stereo not given) | 10% | 81% (active) | 99.5% (active) | 4% | 64% | 96.2% (active) | 11% | 90% (active) | 75.5% (active) | -39% | 63% | 83.2% (active) | 16% | 91% (active) | 94.5% (active) | 7% | 83% (active) | 99.5% (active)
15 | O=C([O-])C[n+]1c(/C=C/c2ccccc2)ccc2ccccc21 | -2% | 69% | 37.1% | -3% | 87% (active) | 5.35% | -6% | 92% (active) | 28.9% | -3% | 85% (active) | 13.9% | 2% | 84% (active) | 6.8% | 0% | 94% (active) | 32.3%
16 | NC1OC(COC(=O)c2ccccc2)C(O)C(OC(=O)c2ccccc2)C1OC(=O)c1ccccc1 (stereo not given) | 0% | 97% (active) | 97% (active) | 2% | 98% (active) | 96.8% (active) | 11% | 98% (active) | 97.7% (active) | 11% | 97% (active) | 95.3% (active) | -1% | 98% (active) | 93.8% (active) | 4% | 97% (active) | 95.8% (active)
17 | O=C1/C(=C/c2ccc3c(c2)OCO3)Sc2scc(-c3ccc(O)c(O)c3)[n+]21 | 25% | 98% (active) | 83.8% (active) | 33% | 99% (active) | 88.3% (active) | 67% | 98% (active) | 91% (active) | 26% | 98% (active) | 89.4% (active) | 97% (active) | 98% (active) | 88.5% (active) | 27% | 99% (active) | 90.8% (active)
18 | O=C1CSC(=S)N1c1cccc(Cl)c1 | 20% | 28% | 40.5% | 15% | 23% | 86% (active) | 13% | 94% (active) | 79.6% (active) | 9% | 73% (active) | 19.4% | 8% | 92% (active) | 70.2% (active) | 24% | 48% | 91.7% (active)
19 | Brc1ccc(CCNCCN2CCCCC2)cc1 | 19% | 65% | 50.9% | 25% | 68% | 21% | 24% | 68% | 63.2% | 45% | 61% | 37.6% | 15% | 57% | 61.1% | 25% | 89% (active) | 45%
20 | CCCCCCCCCCCCCCCCCCNCCCCCCCCCCCCCCCC | 6% | 3% | 52.7% | -1% | 8% | 38.5% | 5% | 0% | 49.9% | -1% | 2% | 75% (active) | -5% | 3% | 69.2% | 4% | 6% | 45.8%
